Out of some 220,000 compounds screened, about 3,300 (1.5%) were called active.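 The calls were made as follows: active = compounds that cut the protein-peptide binding signal by more than 50% relative to plate controls in a single-dose test; inactive = the rest.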 Only a selection was taken, and actives are over-represented in it overall.
target: Induced myeloid leukemia cell differentiation protein Mcl-1 (Homo sapiens) (UniProt Q07820); experiment: Mcl-1/Noxa binding inhibitors, primary screen, biochemical, TR-FRET, 1536-well (AID 1022); conditions: TR-FRET Mcl-1/Noxa peptide binding, 2 h; at 21.7 µM; active compounds read high;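 also: His-tagged Mcl-1 with rhodamine Noxa BH3 peptide and terbium anti-His antibody; 0% = Mcl-1 plus Noxa peptide wells and 100% = peptide-only wells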
Sequence (Q07820 whole entry, looked up): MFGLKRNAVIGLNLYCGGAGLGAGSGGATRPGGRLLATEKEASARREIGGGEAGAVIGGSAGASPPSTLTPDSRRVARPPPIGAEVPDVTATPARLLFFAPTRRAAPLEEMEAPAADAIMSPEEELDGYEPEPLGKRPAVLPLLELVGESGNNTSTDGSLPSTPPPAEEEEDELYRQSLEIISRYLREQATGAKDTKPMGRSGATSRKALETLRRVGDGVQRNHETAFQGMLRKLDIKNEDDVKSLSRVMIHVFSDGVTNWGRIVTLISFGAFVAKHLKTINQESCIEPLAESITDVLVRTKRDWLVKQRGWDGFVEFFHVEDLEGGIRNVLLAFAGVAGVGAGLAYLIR

inhibition, inactive:
CC(=O)Nc1cccc(/C(C)=N/NC(=O)c2ccccc2Cl)c1 12.1%
O=C(CSc1nnc(Nc2ccccc2)s1)Nc1cccnc1Cl 9.43%
Cc1ccc(NC(=O)/C(=C/c2ccc([N+](=O)[O-])cc2)NC(=O)c2ccccc2)cc1 3.04%
CSC1=NCCN1C(=O)Cc1cccc2ccccc12 -0.87%
COC(=O)c1cn(C(=O)c2ccc(Cl)cc2)c2ccccc12 -1.27%
Cc1cc(C)c(C#N)c(N2CCC(C(N)=O)CC2)n1 6.16%
Cc1c(NC(=O)c2cc(-c3ccc(Cl)s3)nc3ccccc23)c(=O)n(-c2ccccc2)n1C -5.37%
O=C(NCc1ccccc1Cl)NC(=O)c1csc([N+](=O)[O-])c1 -17.3%
CCN(CC)CCCNC(=O)c1ccc2c(=O)n(Cc3ccc4c(c3)OCO4)c(=S)[nH]c2c1 25.2%
Cc1onc(-c2ccccc2)c1C(=O)N=C(N)c1ccc(Cl)cc1 13.2%
S=c1[nH]nc(-c2ccco2)n1/N=C/c1ccccc1 32.5%
CCc1nnc(NC(=O)c2sc3nc(C)cc(COC)c3c2N)s1 22.4%
CCCCCCCN=C(C)c1ccccc1O -3.31%
CCn1c(CN2C(=O)CSc3ccccc32)n[nH]c1=S -15.7%
CC12CN3CCN(CC(C3)/C1=N\NC(=O)c1ccccc1N)C2 15.5%
Cn1cccc1/C=C1\SC(=S)N(NC(=O)c2ccc(Cl)cc2)C1=O 18.5%
COc1cc(NC(=O)c2ccc(CNc3c(N4CCCC4)c(=O)c3=O)cc2)cc(OC)c1OC 8.38%
CCOC(=O)c1sc2nc(C)[nH]c(=O)c2c1C -7.23%
O=C(Nc1ccc(Cl)cc1)/C(=C1\CCCN1)[N+](=O)[O-] 9.38%
CC(O)c1nc2c(c(=O)n(C)c(=O)n2C)n1C (stereo not given) -1.58%
Cc1ccc(C)c2c1cc(C)c1nnc(SCC(=O)Nc3cccc(C(=O)O)c3)n12 4.65%
Cn1nccc1NC(=O)Nc1ccc(OC(F)(F)F)cc1 -2.66%
Cn1cnc([N+](=O)[O-])c1Sc1n[nH]c(N)n1 3.28%
COc1ccc(/C=C/c2nnc(NC(=O)C(C)C)s2)cc1 12.2%
CCCCSc1nc2ccccc2[nH]1 12.9%
NC(=O)[C@H]1CC2(CC(c3cccc(NC(=O)[C@H]4CCC(=O)N4)c3)=NO2)CN1C(=O)c1ccccc1C(=O)c1ccccc1 (stereo not given in full) 3.36%
O=S(=O)(NCCc1csc(-c2ccccc2)n1)c1cccnc1 -1.4%
COc1ccc(OCCC(=O)c2ccc(OC)cc2)cc1 16.6%
O=C(O)c1ccc(NC(=O)c2cn(-c3ccccc3)nc2-c2ccc(Cl)cc2)cc1 17.5%
COc1ccc(Nc2nc(-c3ccccc3)cs2)cc1 13.3%
Brc1ccc(CSc2ccc(-c3ccco3)nn2)cc1 5.62%
COC(=O)c1cc(N2CCNCC2)nc2ccccc12 -2.31%
COC(=O)c1ccc(COc2ccc(/C=N/NC(=O)C(=O)Nc3ccc(OC)cc3)cc2OC)o1 -4.48%
Cc1cc(C(=O)Nc2ccccc2N2CCOCC2)c2ccccc2n1 -3.21%
Cc1ccc2c(c1)c1ncn(Cc3ccc(F)cc3)c(=O)c1n2C -20.4%
Oc1ccc(/C=N/N(Cc2ccccc2)c2ccccc2)cc1 27%
COc1ccc(S(=O)(=O)N(CC(=O)N/N=C/c2ccccc2C(=O)O)c2ccccc2OC)cc1 12.8%
O=C1NC[C@@H](Cc2ccc(O)cc2)N(CCc2cccc(F)c2)C1=O 6.16%
O=C(Nc1cccnc1)c1ccc(Cl)c([N+](=O)[O-])c1 14.2%
COc1ccc(NC2=CC(=S)NC(C)(C)C2)cc1 19.2%
N#CC1=C(N)Oc2c(ccc3cccnc23)C1c1ccncc1 (stereo not given) -11.2%
Cc1[nH]n(-c2ccccc2)c(=O)c1N=Nc1ccccc1C(=O)N1CCCCC1 11.2%
O=C(O)COCC(=O)NCc1csc2ccc(Cl)cc12 11.9%
Cn1nc(C(C)(C)C)c([N+](=O)[O-])c1C(N)=O 5.22%
CC(C)n1c(CN2CCN(Cc3ccccc3)CC2)nc2ccccc21 24.8%
COc1ccc2nc(Nc3nc(-c4ccncc4)cs3)sc2c1 43.5%
CCCCN1C(=O)/C(=C/C=C2/C=Cc3ccccc3N2CC)SC1=S 25.9%
Cc1nc2cc3c(cc2s1)OCO3 4.53%
COC(C[C@H](O)CC(=O)COCc1ccccc1)OC 3.71%
CCN(CCNC(=O)C1=C(C)C(=O)OC12CCC(C)CC2)c1ccccc1 (stereo not given) -5.12%
O=C(Nc1ccc(Cl)cc1)Nc1ccc(Oc2cccnc2)nc1 26.5%
O=S(=O)(c1ccc(Cl)cc1)N1CCCN(c2ccc(C(F)(F)F)cn2)CC1 15.1%
COC(=O)Cc1nc2ccccc2[nH]1 9.2%
O=C(CN1C(=O)/C(=C\c2ccccc2F)SC1=S)Nc1nc2ccccc2s1 11.5%
CCCCCn1c(=O)c(C(=O)OCC)c(Cl)c2ccccc21 -2.04%
O=C(Nc1ccc(F)cc1)N1CCN(c2ccc(F)cc2)CC1 -20.8%
COc1cc(/C=N/Nc2nc3ccccc3s2)ccc1O 27.8%
O=C(NNC(=O)c1cnccc1C(F)(F)F)c1ccc(Cl)cc1 11.9%
COc1ccc2c(CN3CCN(S(=O)(=O)c4cccs4)CC3)cc(=O)oc2c1 -3.37%
COc1ccc(COCCN2CCN(S(=O)(=O)c3ccccc3)CCC2=O)cc1 4.91%
COc1ccc(N2C(=O)c3ccccc3NC2c2ccc(OC)c(CN3CCOCC3)c2)cc1 (stereo not given) 7.79%
NC(=O)c1ccc(NC(=O)COC(=O)c2ccc([N+](=O)[O-])cc2)cc1 -10.3%
Cc1ccc(-c2nc(C)sc2CC(=O)O)cc1 6.4%
Cc1nc(C(=O)N2CCCC(C(=O)c3ccc(Cl)cc3)C2)cs1 (stereo not given) -4.61%
OC(c1ccccc1)C(CN1CCOCC1)c1ccccc1 (stereo not given) 6.74%
Cc1nn(CC(=O)N/N=C/c2ccc(F)cc2)c(C)c1[N+](=O)[O-] 12.1%
CCNc1nc(-c2cc3ccccc3o2)cs1 37.2%
COc1ccc(C(=O)O/N=C(\N)Cc2ccc(Cl)cc2Cl)cc1OC 6.09%
O=C(Nc1ccc(Cl)cc1)c1ccsn1 11.5%
CN(C)c1nc(=Nc2cccc(Cl)c2)ss1 13.4%
CCn1c(SCC(=O)Nc2sc(C)c(C)c2C#N)nnc1C1CC1 29.1%
Cc1nnc(N/N=C/c2cccs2)[nH]c1=O -2.37%
Cc1nn(Cc2ccc(Cl)cc2)c(Cl)c1/C=N/NC(=O)CNc1ccccc1F 5.98%
Nc1nnnn1CC(=O)N/N=C/c1ccc(-c2cccc(Cl)c2)o1 39.1%
NC(=S)Nc1c(Cl)cccc1Cl -2.54%
Cc1ccc(Nc2nnc(SCC(=O)c3cc4ccccc4o3)s2)cc1C 24.3%

inhibition, active:
O=C1/C(=C/c2coc3ccc(O)cc3c2=O)SC(=S)N1c1ccccc1 56.9%
CCCCN(CC)CCCNC(=O)c1ccc(CSc2nc3ccncc3[nH]2)cc1 63%
CC(C)c1ccc(Nc2nnc(SCC(=O)c3nnc(-c4ccccc4)o3)s2)cc1 104%
O=C(COC(=O)c1ccc(F)cc1F)Nc1ncccn1 65.1%
O=c1cc(CO)oc(C(Nc2cccc(C(F)(F)F)c2)c2ccccn2)c1O (stereo not given) 70%
O=[N+]([O-])C(=c1ccc2c(c1)N1C3=C(CCCC3)CC3CCCCC31N=2)[N+](=O)[O-] (stereo not given) 99.2%
S=c1[nH]nc(-c2cc(-c3ccccc3)n[nH]2)n1/N=C/c1c2ccccc2cc2ccccc12 79.6%
CCOc1ccc(NC(=S)NC(=O)/C=C/c2ccc(OC)cc2)c([N+](=O)[O-])c1 63.1%
O=C(Cn1nnc(-c2ccccc2)n1)N/N=C/c1ccc(-c2ccc(Cl)cc2)o1 54.1%
Cc1ccc(/C=C(\C#N)C(=O)Nc2cccc3ncccc23)o1 65.7%
Nc1ccc(-c2nnc(-c3ccc(-c4ccccc4)cc3)o2)cc1 65.7%
CCN(CC)CCN(C(=O)c1ccc(N2C(=O)CCC2=O)cc1)c1nc2cc3c(cc2s1)OCO3 59.3%
N#Cc1c(N2CCCCC2)nc(N)c2c(N)nc(SCC(=O)O)cc12 57.7%
C/C(=C\c1ccco1)C1Nc2cccc3cccc(c23)N1 74.9%
COC(=O)c1sc2[nH]c(=S)n(N)c(=O)c2c1C 52.1%
COC(=O)CC1=NN(c2nc(C)cc(C)n2)C(=O)C1 68%
COc1cc2c3c(c1)/C(=C1/SC(=S)NC1=O)C(=O)N3C(C)(C)C=C2C 64%
CSc1nnc(SCc2nc3sc(C(=O)O)c(C)c3c(=O)[nH]2)s1 70.6%
O=c1oc2ccccc2cc1-c1csc(Nc2ccc(O)cc2)n1 101%

Reference: PubChem BioAssay AID1022 (Emory University Molecular Libraries Screening Center, 2008)
